In PubChem BioAssay (NCATS) one finds Potency and outcome data, which are given here for 38 compounds.

Results filed as inconclusive are left out. Where a call stands in place of a potency, no number is given. Active and inactive are the calls of the source. Calls come from the whole dose curve; as a rule, active = well fitted curve in the direction sought with a large enough effect; inconclusive = small, poorly fitted or top-dose-only effect, or another doubt; inactive = no such curve, though single readings can be large; an effect the other way counts as inactive or inconclusive. Residues, ends and D or L forms follow the SMILES beside them. *: point of attachment. Cbz = O=C(OCc1ccccc1)*

Sequence of Calcium and integrin-binding protein 1 (Homo sapiens) (Q99828 whole entry, looked up): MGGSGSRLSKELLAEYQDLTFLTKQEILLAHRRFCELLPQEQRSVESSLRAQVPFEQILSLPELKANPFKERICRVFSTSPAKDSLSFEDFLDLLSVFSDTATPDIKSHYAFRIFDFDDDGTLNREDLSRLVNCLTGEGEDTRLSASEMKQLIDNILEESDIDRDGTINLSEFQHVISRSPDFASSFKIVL

For the first assay, the target named is Calcium and integrin-binding protein 1 (Homo sapiens) (UniProt Q99828). Description: Primary qHTS for Identification of Calcium Integrin Binding Protein 1 (CIB1) Competitor (AID 1508620).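 Note: GST tagged CIB1 binding a fluorescein labelled alphaIIb integrin peptide tracer; top concentration of the series differs between compounds.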 As to conditions: CIB1-GST / FITC-alphaIIb peptide fluorescence polarization; series mostly up to 57.7 µM. An outline of the steps:
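CIB1-GST (1 uM final) and compound incubated 15 min at room temperature before adding FITC-alphaIIb peptide tracer (100 nM final). Competition for binding read by fluorescence polarization (ex 480, em 540) after another 15 min at room temperature.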
(In general: Quantitative high-throughput screening tests each substance at several concentrations.)
Turning to `CC(=O)SCC(Cc1ccccc1)C(=O)NCC(=O)OCc1ccccc1` (stereo unspecified), the Potency result is “inactive”.
With `Oc1ccc([C@@H]2Oc3ccc(O)cc3[C@@H]3CCC[C@@H]32)cc1`, the Potency entry is “inactive”.
Still for that read-out and setting: the entry for `c1cncc(CN2CCC(n3ncc4c(N5CCOCC5)nc(-c5ccc6[nH]ccc6c5)nc43)CC2)c1` is “inactive”; for `O=C(Nc1nnc(-c2ccco2)o1)c1cc(-c2ccccc2)nc2ccccc12` it is “inactive”; for `CC(C(C)N1CC(=O)NC(=O)C1)N1CC(=O)NC(=O)C1` (stereo unspecified) it is “inactive”.
With `COc1ccc(S(=O)(=O)Nc2cccnc2Nc2ccc(O)cc2)cc1`, the Potency result was “inactive”.
As to `O=C(O)c1ccc(Nc2ncc3c(n2)-c2ccc(Cl)cc2C(c2c(F)cccc2F)=NC3)cc1`, the Potency result was “inactive”.
Regarding `Cc1cncc2cccc(S(=O)(=O)N3CCCN(C(=O)CN)C[C@@H]3C)c12`, the Potency result was “inactive”.
On the same count and under the same terms, the entry for `c1coc(CNc2ncnc3nc[nH]c23)c1` is “inactive”; for `O=C(NC1CC1)c1cccc(-c2ccc3c(NC(=O)C4CC4)n[nH]c3c2)c1` it is “inactive”; for `Cc1cnc(Nc2ccc(N3CCN(C)CC3)cc2)nc1Nc1cccc(S(=O)(=O)NC(C)(C)C)c1` it is “inactive”.
For `CCOC(=O)[C@@H](N)Cc1ccc(-c2cc(O[C@H](c3ccc(Cl)cc3-n3ccc(C)n3)C(F)(F)F)nc(N)n2)cc1`, the Potency entry was “inactive”.
Same read-out and setting: the same measure for `Cc1cc(C(=O)NOCCO)c(Nc2ccc(I)cc2F)n(C)c1=O`: “inactive”.
The same measure, in the same setting: the same measure for `Nc1nc(N)c2nc(-c3cccc(O)c3)c(-c3cccc(O)c3)nc2n1`: “inactive”; for `CCCNS(=O)(=O)Nc1ncnc(OCCOc2ncc(Br)cn2)c1-c1ccc(Br)cc1`: “inactive”; for `Cn1cc(C[C@@H](N)C(=O)O)c2ccccc21`: “inactive”.
Same read-out and setting: the entry for `CCN(CC)CCCCNc1ncc2c(n1)N(C)C(=O)N(c1c(Cl)c(OC)cc(OC)c1Cl)C2` is “inactive”; for `COc1ccc(C[C@@H](C)[C@@H](C)Cc2ccc(OC)c(OC)c2)cc1OC` it is “inactive”.
For the compound `CC(C)C[C@@H](C=O)NC(=O)[C@H](CC(C)C)NC(=O)[C@H](CC(C)C)NC(=O)OCc1ccccc1` (Cbz-Leu-Leu-Leu-aldehyde), the Potency result is “inactive”.
Same read-out and setting: the same measure for `NC(=NCCCCCCN=C(N)N=C(N)Nc1ccc(Cl)cc1)N=C(N)Nc1ccc(Cl)cc1`: “inactive”; for `CC(Oc1ccc(O)cc1)(P(=O)(O)O)P(=O)(O)O`: “inactive”.
Same read-out and setting: the same measure for `Cn1cnc(=N)c2[nH]cnc21`: “inactive”; for `O=C(O)CCCCCC(=O)NN=C1CCCC1`: “inactive”.

Tested on in a further assay: not listed separately
Description: Primary qHTS for small molecule stabilizers of the endoplasmic reticulum resident proteome: Secreted ER Calcium Modulated Protein (SERCaMP) assay (AID 1508630). As to conditions: SH-SY5Y GLuc-SERCaMP (Gaussia luciferase released on ER calcium loss) secretion, thapsigargin, luminescence; series mostly up to 38.4 µM. Put shortly: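 The SH-SY5Y reporter protocol was run at 3 concentrations up to 38.3 uM (primary) or 11 concentrations (follow-up): 16 h compound, 100 nM thapsigargin for 4 h, then extracellular luciferase luminescence.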
For the compound `NC(=O)N1CCC(CC(=O)N2CCC([C@H]3c4ncc(Br)cc4CCc4cc(Cl)cc(Br)c43)CC2)CC1`, the result was inactive.
With `CCCCCCCN(CC)CCCC(O)c1ccc(NS(C)(=O)=O)cc1` (stereo unspecified), the outcome was inactive.
On to `CC(=O)NC(CS)C(=O)O` (stereo unspecified), for which the result was inactive.
On the same count and under the same terms, the entry for `COc1ccc(C=Cc2cc(OC)c(OC)c(OC)c2)cc1NC(=O)[C@H](N)CO` is “inactive”.
For the compound `Cc1ccc(O)c(C(CCN(C(C)C)C(C)C)c2ccccc2)c1` (stereo unspecified), the result was inactive.
For the compound `CC(C)[C@H](CO)Nc1nc(Nc2cccc(Cl)c2)c2ncn(C(C)C)c2n1`, the outcome was inactive.
As to `C[C@H](CCC(=O)O)[C@H]1CCC2C3C[C@H](O)[C@@H]4C[C@H](O)CC[C@]4(C)C3CC[C@@]21C` (stereo partly specified), the result was inactive.
The same measure, in the same setting: the same measure for `CCOC(=O)C1=C(C)NC(=S)NC1c1cccc(O)c1` (stereo unspecified): “inactive”; for `COc1cc2c(cc1OC)[C@@H]1C(=O)c3ccc4c(c3O[C@@H]1CO2)C=CC(C)(C)O4`: “inactive”.
The same measure, in the same setting: the same measure for `CC(C)C[C@H](NC(=O)CNC(=O)c1cc(Cl)ccc1Cl)B1OC(=O)CC(CC(=O)O)(C(=O)O)O1` (stereo partly specified): “inactive”; for `O=C1NCCc2[nH]c(-c3ccncc3)cc21`: “inactive”; for `Nc1nc2c(c(=O)[nH]1)N(C=O)[C@H](CNc1ccc(C(=O)N[C@@H](CCC(=O)O)C(=O)O)cc1)CN2`: “inactive”.
The same measure, in the same setting: the same measure for `NC(=O)Nc1cc(-c2ccc(CN3CCOCC3)cc2)sc1C(N)=O`: “inactive”; for `CCCCOc1ccc(C(=O)Nc2ccc(F)cc2F)cc1`: “inactive”; for `CC(=O)O[C@H]1C[C@@H]2CC[C@H]3[C@H]4C[C@H]([N+]5(C)CCCCC5)[C@@H](OC(C)=O)[C@@]4(C)CC[C@@H]3[C@@]2(C)C[C@H]1[N+]1(C)CCCCC1`: “inactive”.
Take `CC(=O)SCC(Cc1ccccc1)C(=O)NCC(=O)OCc1ccccc1` (stereo unspecified): the result was inactive.
Take `Oc1ccc([C@@H]2Oc3ccc(O)cc3[C@@H]3CCC[C@@H]32)cc1`: the outcome was inactive.
The same measure, in the same setting: the entry for `c1cncc(CN2CCC(n3ncc4c(N5CCOCC5)nc(-c5ccc6[nH]ccc6c5)nc43)CC2)c1` is “inactive”.
The same measure, in the same setting: the entry for `O=C(Nc1nnc(-c2ccco2)o1)c1cc(-c2ccccc2)nc2ccccc12` is “inactive”; for `CC(C(C)N1CC(=O)NC(=O)C1)N1CC(=O)NC(=O)C1` (stereo unspecified) it is “inactive”.
In the case of `COc1ccc(S(=O)(=O)Nc2cccnc2Nc2ccc(O)cc2)cc1`, the result was inactive.
On the same count and under the same terms, the entry for `O=C(O)c1ccc(Nc2ncc3c(n2)-c2ccc(Cl)cc2C(c2c(F)cccc2F)=NC3)cc1` is “inactive”.
As for `Cc1cncc2cccc(S(=O)(=O)N3CCCN(C(=O)CN)C[C@@H]3C)c12`, the result was inactive.
In the case of `c1coc(CNc2ncnc3nc[nH]c23)c1`, the outcome was inactive.
Take `O=C(NC1CC1)c1cccc(-c2ccc3c(NC(=O)C4CC4)n[nH]c3c2)c1`: the outcome was inactive.
Same read-out and setting: the same measure for `Cc1cnc(Nc2ccc(N3CCN(C)CC3)cc2)nc1Nc1cccc(S(=O)(=O)NC(C)(C)C)c1`: “inactive”.
Take `CCOC(=O)[C@@H](N)Cc1ccc(-c2cc(O[C@H](c3ccc(Cl)cc3-n3ccc(C)n3)C(F)(F)F)nc(N)n2)cc1`: the outcome was inactive.
Same read-out and setting: the same measure for `Cc1cc(C(=O)NOCCO)c(Nc2ccc(I)cc2F)n(C)c1=O`: “inactive”; for `Nc1nc(N)c2nc(-c3cccc(O)c3)c(-c3cccc(O)c3)nc2n1`: “inactive”.
In the case of `CCCNS(=O)(=O)Nc1ncnc(OCCOc2ncc(Br)cn2)c1-c1ccc(Br)cc1`, the result was inactive.
Same read-out and setting: the entry for `Cn1cc(C[C@@H](N)C(=O)O)c2ccccc21` is “inactive”; for `CCN(CC)CCCCNc1ncc2c(n1)N(C)C(=O)N(c1c(Cl)c(OC)cc(OC)c1Cl)C2` it is “inactive”.
On the same count and under the same terms, the entry for `COc1ccc(C[C@@H](C)[C@@H](C)Cc2ccc(OC)c(OC)c2)cc1OC` is “inactive”.
Still for that read-out and setting: the same measure for `CC(C)C[C@@H](C=O)NC(=O)[C@H](CC(C)C)NC(=O)[C@H](CC(C)C)NC(=O)OCc1ccccc1` (Cbz-Leu-Leu-Leu-aldehyde): “inactive”; for `NC(=NCCCCCCN=C(N)N=C(N)Nc1ccc(Cl)cc1)N=C(N)Nc1ccc(Cl)cc1`: “inactive”; for `CC(Oc1ccc(O)cc1)(P(=O)(O)O)P(=O)(O)O`: “inactive”.
For `Cn1cnc(=N)c2[nH]cnc21`, the result was inactive.
As to `O=C(O)CCCCCC(=O)NN=C1CCCC1`, the result was inactive.
